Experimental findings from ChEMBL document CHEMBL3988442, “University of Dundee, Small-Polar-MMV Screening Library” (2021) are described below.

For some of these results: Potency and affinity values are given separately.

Holding throughout (design): scale not given: direction of the effect not stated beside the values
Assay [1] has as its target Protein translocase subunit SecA (Escherichia coli (strain K12)) (UniProt P10408). In words: Assay to Identify E. coli SecA ATPase Inhibitors. In kind it is functional. The note with it: 30 µM.
The target in assay [2] is T1, Ubiquitin-activating enzyme e1, putative (Leishmania donovani (strain BPK282A1)) (UniProt E9BSI1).
T1 sequence (whole entry): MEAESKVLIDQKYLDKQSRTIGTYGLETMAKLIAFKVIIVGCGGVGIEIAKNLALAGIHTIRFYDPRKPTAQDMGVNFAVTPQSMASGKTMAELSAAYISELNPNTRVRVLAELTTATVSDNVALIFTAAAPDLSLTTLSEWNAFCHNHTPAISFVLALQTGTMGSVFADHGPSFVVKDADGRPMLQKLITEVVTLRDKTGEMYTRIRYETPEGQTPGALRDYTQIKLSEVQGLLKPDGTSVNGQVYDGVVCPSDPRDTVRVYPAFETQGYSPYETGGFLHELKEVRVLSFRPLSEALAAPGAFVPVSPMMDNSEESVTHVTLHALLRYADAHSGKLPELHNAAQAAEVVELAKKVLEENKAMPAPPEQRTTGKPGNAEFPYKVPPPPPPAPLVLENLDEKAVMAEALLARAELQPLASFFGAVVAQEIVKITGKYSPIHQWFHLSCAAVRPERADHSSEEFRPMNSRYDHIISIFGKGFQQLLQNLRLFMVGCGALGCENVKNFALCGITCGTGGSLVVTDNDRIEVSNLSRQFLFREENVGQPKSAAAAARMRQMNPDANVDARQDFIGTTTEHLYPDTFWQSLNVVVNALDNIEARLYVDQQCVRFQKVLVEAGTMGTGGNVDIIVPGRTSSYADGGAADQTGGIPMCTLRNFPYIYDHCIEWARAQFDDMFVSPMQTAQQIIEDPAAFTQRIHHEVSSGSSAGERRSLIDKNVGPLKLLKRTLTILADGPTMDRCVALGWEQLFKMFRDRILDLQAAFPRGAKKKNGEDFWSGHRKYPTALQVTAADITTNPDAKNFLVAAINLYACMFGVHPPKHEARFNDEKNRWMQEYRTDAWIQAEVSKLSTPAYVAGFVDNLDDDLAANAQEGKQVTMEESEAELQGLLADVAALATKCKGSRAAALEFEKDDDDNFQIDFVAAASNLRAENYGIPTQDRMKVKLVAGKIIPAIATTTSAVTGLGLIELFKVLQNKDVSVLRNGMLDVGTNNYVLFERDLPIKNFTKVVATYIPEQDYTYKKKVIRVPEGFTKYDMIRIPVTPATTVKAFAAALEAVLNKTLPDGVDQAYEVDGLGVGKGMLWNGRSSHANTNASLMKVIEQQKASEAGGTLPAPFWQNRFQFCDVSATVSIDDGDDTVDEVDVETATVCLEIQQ
Kind of assay: Leishmania donovani Ubiquitin Activating Enzyme (LdE1). It counts as functional. As to conditions: 30 µM.

Assay [3] has as its target AMP-activated protein kinase, AMPK (Homo sapiens) (UniProt P54646+O43741+P54619+Q9UGJ0+Q9Y478+Q13131+Q9UGI9). In words: AMP-dependent Kinase enzyme assay. An in vitro enzyme assay that detects ADP turnover that is directly proportional to AMPK activity. This uses naive AMPK that is activated during the assay with MK-8722. The note with it: 30 µM. It counts as functional.

In assay [4] the target is Sialic acid-binding Ig-like lectin 9 (Homo sapiens) (UniProt Q9Y336). Kind of assay: Hs-Siglec9 ALPHAscreen SOP 20170721. As to conditions: 10 µM. For orientation: Bead proximity is the source of the signal in Alpha formats.
Chain of Sialic acid-binding Ig-like lectin 9 (Homo sapiens) (Q9Y336 whole entry): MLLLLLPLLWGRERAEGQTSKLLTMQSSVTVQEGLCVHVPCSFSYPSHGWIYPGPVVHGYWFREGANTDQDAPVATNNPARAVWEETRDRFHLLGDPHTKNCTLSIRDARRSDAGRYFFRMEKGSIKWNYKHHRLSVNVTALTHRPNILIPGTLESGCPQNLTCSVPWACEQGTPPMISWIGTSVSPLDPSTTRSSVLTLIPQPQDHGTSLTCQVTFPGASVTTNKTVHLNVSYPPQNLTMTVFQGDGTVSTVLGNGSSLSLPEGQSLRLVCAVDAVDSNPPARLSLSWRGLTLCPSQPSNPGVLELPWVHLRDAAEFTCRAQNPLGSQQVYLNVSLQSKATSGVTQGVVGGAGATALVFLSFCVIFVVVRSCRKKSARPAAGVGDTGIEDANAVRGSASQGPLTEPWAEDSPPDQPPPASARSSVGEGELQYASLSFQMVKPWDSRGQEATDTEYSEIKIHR
In another assay the test system is Trypanosoma cruzi. Kind of assay: Trypanosoma cruzi phosphomannomutase and mannose-1-phosphate guanylyltransferase assay. It counts as functional. The note with it: 10 µM.
The target in assay [5] is T2, Arginase-2, mitochondrial (Homo sapiens) (UniProt P78540).
T2 sequence (whole entry): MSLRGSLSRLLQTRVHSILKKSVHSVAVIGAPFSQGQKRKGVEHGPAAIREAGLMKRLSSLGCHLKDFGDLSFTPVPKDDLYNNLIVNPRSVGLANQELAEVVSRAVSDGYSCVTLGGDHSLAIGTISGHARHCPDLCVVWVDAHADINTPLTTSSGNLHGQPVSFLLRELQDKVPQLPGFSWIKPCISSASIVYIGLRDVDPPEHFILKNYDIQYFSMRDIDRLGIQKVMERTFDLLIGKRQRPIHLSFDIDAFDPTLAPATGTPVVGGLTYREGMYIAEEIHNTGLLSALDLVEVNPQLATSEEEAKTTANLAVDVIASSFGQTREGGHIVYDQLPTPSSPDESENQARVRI
Kind of assay: in vitro enzyme assay to detect the production of urea directly proportional to the activity of Arginase II. Further: in the data most compounds retested in dose-response had high values. It counts as functional. As to conditions: 33.3 µM.

Assay [6] deals with T3, Proteasome subunit beta (Trypanosoma cruzi) (UniProt O96673).
T3 sequence (whole entry): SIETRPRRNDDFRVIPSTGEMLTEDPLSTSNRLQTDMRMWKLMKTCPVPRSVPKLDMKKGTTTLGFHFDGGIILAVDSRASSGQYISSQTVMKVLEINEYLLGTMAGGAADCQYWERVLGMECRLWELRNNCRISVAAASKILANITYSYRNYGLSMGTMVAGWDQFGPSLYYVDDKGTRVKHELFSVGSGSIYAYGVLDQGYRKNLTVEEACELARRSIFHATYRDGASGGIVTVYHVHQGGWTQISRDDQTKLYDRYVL
Kind of assay: Trypanosoma cruzi proteasome chymotrypsin-like activity (TcProtChymo) assay. Further: in the data most compounds retested in dose-response had high values. It counts as functional. The note with it: 9.37 µM.

For the next assay, the species on record is Homo sapiens. Kind of assay: To identify inhibition of the IFN signalling (Jak-Stat) pathway via expression of an eGFP reporter gene under the control of an IFN-stimulated response element (ISRE) containing MxA promoter. In kind it is functional. The note with it: 30 µM.
The target of assay [7] is T4, Tyrosyl-tRNA synthetase, putative (Trypanosoma cruzi (strain CL Brener)) (UniProt Q4DSP6).
T4 sequence (whole entry): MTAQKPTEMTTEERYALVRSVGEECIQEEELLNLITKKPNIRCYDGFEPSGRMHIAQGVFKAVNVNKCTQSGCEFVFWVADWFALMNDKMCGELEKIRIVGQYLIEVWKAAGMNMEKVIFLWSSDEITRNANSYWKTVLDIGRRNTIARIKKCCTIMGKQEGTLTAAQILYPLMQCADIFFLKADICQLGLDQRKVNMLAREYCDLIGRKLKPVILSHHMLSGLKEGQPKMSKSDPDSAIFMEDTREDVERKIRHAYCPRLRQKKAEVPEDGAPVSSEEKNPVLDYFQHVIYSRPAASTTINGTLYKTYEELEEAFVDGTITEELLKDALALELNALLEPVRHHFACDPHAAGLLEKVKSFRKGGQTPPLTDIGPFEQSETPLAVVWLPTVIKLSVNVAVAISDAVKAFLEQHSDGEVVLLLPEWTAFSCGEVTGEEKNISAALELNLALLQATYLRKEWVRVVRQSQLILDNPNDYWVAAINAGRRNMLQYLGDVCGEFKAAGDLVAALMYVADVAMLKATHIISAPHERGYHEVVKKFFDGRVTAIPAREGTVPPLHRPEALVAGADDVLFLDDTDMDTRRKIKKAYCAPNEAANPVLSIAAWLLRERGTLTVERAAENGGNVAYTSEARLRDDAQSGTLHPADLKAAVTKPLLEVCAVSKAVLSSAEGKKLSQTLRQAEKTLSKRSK
Kind of assay: Trypanosoma cruzi tyrosyl tRNA synthetase (TcYRS) _High Tyrosine SOP. Further: in the data most compounds retested in dose-response had high values. It counts as functional. As to conditions: 30 µM.

The target of assay [8] is T4, Tyrosyl-tRNA synthetase, putative (Trypanosoma cruzi (strain CL Brener)). In words: Trypanosoma cruzi tyrosyl tRNA synthetase (TcYRS) SOP. It counts as functional. As to conditions: 30 µM.
Assay [9] concerns the target Chromo domain-containing protein 1 (Saccharomyces cerevisiae (strain ATCC 204508 / S288c) (Baker's yeast)) (UniProt P32657). In words: ScCHD-1 Enzyme Inhibition Assay. Further: in the data most compounds retested in dose-response had high values. It counts as functional. As to conditions: 30 µM.

Chain of Chromo domain-containing protein 1 (Saccharomyces cerevisiae (strain ATCC 204508 / S288c) (Baker's yeast)) (P32657 whole entry, the tested form may be a part): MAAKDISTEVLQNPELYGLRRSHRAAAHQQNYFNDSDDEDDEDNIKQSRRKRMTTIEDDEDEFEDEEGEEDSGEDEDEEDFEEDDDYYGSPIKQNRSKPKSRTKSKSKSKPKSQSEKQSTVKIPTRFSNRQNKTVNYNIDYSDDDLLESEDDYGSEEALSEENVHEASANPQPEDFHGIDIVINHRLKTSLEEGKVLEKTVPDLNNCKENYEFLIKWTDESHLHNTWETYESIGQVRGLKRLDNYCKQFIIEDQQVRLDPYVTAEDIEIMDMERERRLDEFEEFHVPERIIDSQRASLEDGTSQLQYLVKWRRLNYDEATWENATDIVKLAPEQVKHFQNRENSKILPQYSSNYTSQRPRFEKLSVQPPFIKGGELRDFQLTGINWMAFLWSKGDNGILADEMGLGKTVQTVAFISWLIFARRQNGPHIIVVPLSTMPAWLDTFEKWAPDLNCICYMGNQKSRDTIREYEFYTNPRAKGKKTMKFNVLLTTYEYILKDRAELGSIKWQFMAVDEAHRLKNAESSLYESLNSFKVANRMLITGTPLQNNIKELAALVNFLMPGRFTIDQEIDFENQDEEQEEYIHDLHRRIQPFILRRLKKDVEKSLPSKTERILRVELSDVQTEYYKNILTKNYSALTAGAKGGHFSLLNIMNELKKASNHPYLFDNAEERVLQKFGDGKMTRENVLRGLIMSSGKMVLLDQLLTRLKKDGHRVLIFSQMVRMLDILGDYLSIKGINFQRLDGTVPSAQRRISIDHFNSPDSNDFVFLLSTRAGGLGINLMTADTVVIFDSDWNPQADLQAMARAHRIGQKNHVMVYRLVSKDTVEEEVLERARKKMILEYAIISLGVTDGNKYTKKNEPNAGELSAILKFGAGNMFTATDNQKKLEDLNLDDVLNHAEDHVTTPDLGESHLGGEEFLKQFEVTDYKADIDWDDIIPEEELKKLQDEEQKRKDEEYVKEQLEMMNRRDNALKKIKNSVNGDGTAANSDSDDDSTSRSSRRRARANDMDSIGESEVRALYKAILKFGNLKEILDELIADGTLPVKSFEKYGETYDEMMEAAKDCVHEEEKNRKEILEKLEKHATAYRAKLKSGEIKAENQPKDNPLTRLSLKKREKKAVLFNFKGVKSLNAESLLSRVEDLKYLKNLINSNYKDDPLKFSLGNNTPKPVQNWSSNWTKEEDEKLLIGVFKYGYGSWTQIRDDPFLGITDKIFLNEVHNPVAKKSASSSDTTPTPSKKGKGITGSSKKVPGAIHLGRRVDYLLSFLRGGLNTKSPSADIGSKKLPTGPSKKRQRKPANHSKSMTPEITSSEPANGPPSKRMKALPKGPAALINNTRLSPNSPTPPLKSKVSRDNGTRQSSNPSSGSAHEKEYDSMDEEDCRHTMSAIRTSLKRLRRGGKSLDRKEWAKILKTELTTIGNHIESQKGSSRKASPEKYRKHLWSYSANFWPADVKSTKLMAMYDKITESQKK
Chain of Protein translocase subunit SecA (Escherichia coli (strain K12)) (P10408 whole entry): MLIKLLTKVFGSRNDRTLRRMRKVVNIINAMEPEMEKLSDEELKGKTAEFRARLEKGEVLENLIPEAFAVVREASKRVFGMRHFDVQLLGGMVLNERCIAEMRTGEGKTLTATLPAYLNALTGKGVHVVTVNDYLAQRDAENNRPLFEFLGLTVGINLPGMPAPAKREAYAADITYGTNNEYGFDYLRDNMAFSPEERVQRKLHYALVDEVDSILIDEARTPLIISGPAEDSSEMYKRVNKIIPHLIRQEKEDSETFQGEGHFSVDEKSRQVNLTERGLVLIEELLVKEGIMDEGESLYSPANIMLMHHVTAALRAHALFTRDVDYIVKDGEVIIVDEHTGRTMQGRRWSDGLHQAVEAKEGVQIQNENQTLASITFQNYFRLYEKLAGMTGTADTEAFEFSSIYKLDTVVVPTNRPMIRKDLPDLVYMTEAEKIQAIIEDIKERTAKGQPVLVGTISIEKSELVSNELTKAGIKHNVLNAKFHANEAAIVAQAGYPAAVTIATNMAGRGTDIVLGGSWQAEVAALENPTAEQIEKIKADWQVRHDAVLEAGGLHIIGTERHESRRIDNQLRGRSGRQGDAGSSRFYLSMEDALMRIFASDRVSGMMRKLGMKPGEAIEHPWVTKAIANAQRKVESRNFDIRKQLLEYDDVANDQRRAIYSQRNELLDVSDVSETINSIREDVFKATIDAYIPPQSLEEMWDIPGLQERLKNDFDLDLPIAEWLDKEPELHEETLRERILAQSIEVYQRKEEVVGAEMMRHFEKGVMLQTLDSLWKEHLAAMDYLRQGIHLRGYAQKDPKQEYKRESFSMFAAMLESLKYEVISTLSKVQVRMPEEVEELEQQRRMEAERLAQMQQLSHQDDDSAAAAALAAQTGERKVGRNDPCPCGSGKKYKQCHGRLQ

Take `Cc1cc(C(=O)N2CCCC(n3ccnc3C)C2)c(C)s1` (stereo unspecified): the Percent Effect was -3.98% in assay [1]; -5.26% in [2]; 5.18% in [3]; -0.508% in assay [4]; 6.52% in the assay on Trypanosoma cruzi; 0% in assay [5]. For the same compound, the Percent Effect was 1.44% in [6]; 13.2% in the assay listed under Homo sapiens; 1.06% in [7]; 2.6% in [8]; -2.55% in assay [9].

Consider `Cc1cc(=O)n(CC(=O)Nc2ccc(C(N)=O)cc2)nc1C`, for which the Percent Effect was -0.496% in [1]; 0% in assay [2]; -2.6% in [3]; 15.7% in assay [4]; 3.67% in the assay on Trypanosoma cruzi; 0.952% in assay [5]. The Percent Effect in assay [6] was 11.6%; in the assay filed under Homo sapiens, 4.44%; in [7] it was 1.59%; in assay [8], 9.76%; in assay [9], -0.0727%.

With `COC[C@@]12CCO[C@@H]1CCN(Cc1ccccc1F)C2`, the Percent Effect is -2.12% in [1]; 11% in assay [2]; -5.09% in [3]; 8.1% in assay [4]; 5.75% in the assay on Trypanosoma cruzi; -2.79% in assay [5]. For the same compound, the Percent Effect in assay [6] was 10.5%; in the assay filed under Homo sapiens, 3.87%; in [7] it was 4.17%; in [8], 8.64%; in assay [9] it was -4.87%.

Regarding `COc1ccc(NC(=O)N2CCN(c3ncccn3)CC2)cn1`, the Percent Effect was -0.45% in assay [1]; 8.22% in assay [2]; 2.23% in assay [3]; -2.77% in [4]; -3.53% with Trypanosoma cruzi; 3.64% in assay [5]. In addition, the Percent Effect is 7.63% in [6]; 11.7% in the assay listed under Homo sapiens; 4.3% in [7]; 10% in [8]; -3.82% in assay [9].

As to `CCN1CCN(S(=O)(=O)c2ncn(C)c2Cl)CC1`, the Percent Effect in [1] is -6.34%; in assay [2], 6.94%; in assay [3], -0.0263%; in assay [4] it was 3.04%; in the assay with Trypanosoma cruzi, -3.79%; in assay [5], 1.77%. Besides, the Percent Effect in assay [6] was 21.4%; in the assay listed under Homo sapiens, 6.76%; in assay [7], 1.05%; in assay [8] it was 10.3%; in [9], -1.92%.

Turning to `Cc1cc(C(=O)N2CCN(C(=O)Cc3ccccn3)CC2)c(C)s1`, the Percent Effect is -3.63% in assay [1]; 6.33% in assay [2]; 1.98% in assay [3]; -0.00439% in assay [4]; -1.54% in the assay on Trypanosoma cruzi; -11% in [5]. The Percent Effect was 4.8% in assay [6]; -10.2% in the assay listed under Homo sapiens; 7.29% in assay [7]; 7.59% in assay [8]; 5.75% in assay [9].

For `COc1cc(C)c(C(C)NC(=O)Nc2nnc(C)s2)cc1OC` (stereo unspecified), the Percent Effect was -4.05% in assay [1]; 5.41% in assay [2]; -4.62% in [3]; 14.6% in assay [4]; 7.72% with Trypanosoma cruzi; 1.24% in assay [5]. The Percent Effect in assay [6] is 7.64%; in the assay listed under Homo sapiens, 11.2%; in assay [7] it was 2.15%; in assay [8], 11.1%; in assay [9], -3.99%.

Take `N#Cc1ccc(C(=O)N2CCC3(CC2)C(=O)Nc2ccccc23)cn1`: the Percent Effect in assay [1] was -4.93%; in assay [2], 8.11%; in assay [3] it was 0.0753%; in assay [4], 1.98%; in the assay on Trypanosoma cruzi, -0.684%; in [5] it was 2.73%. Moreover, the Percent Effect is 9.87% in [6]; 0.335% in the assay filed under Homo sapiens; 10.8% in assay [7]; 18.5% in assay [8]; -4.78% in [9].

Consider `CCS(=O)(=O)N1CCC2(CC(=O)N(c3cccc(C)c3)C2)C1` (stereo unspecified), for which the Percent Effect in assay [1] was -2.42%; in assay [2] it was 8%; in assay [3], -0.745%; in assay [4], 0.841%; in the assay with Trypanosoma cruzi it was 1.54%; in assay [5] it was -48.9%. In addition, the Percent Effect in assay [6] is 8.21%; in the assay filed under Homo sapiens, -25.8%; in [7], 8.33%; in assay [8], 27.5%; in assay [9], -6.79%.

On to `Cc1occc1C(=O)N1CCC2(CCCN(CC3CCC3)C2=O)C1` (stereo unspecified), for which the Percent Effect in [1] was 0.601%; in [2], 1.39%; in assay [3], -1.7%; in [4], 8.02%; with Trypanosoma cruzi it was 2.62%; in assay [5], 11%. Besides, the Percent Effect in assay [6] is 13.3%; in the assay filed under Homo sapiens, 13.6%; in assay [7] it was 6.32%; in assay [8], 10.3%; in [9], -2.8%.

Take `CC(C)c1cc(NC(=O)CN2CCc3ccccc3C2)on1`: the Percent Effect in [1] is -4.45%; in assay [2] it was 28.6%; in assay [3] it was -1.59%; in assay [4], 2.02%; with Trypanosoma cruzi, 5.99%; in assay [5], -2.85%. The Percent Effect in assay [6] is 10.6%; in the assay listed under Homo sapiens, 14.1%; in assay [7] it was 7.77%; in assay [8], 26.8%; in assay [9], -12.1%.
